Source: PubChem BioAssay AID1159580 (chemical genetic matrix, 2015)
The campaign covered roughly 5,500 compounds. About 2,000 (36%) were called active. Not shown: some 18% with an inconclusive outcome. Some of the results follow. Unmarked numbers belong to inactive results. Cut-off read from the data, not from the text of the source: active = normalized growth mostly below about 0.91 (no sharp cut-off); inconclusive = no clear call, values can overlap the other calls; inactive = mostly above about 0.92.

Assay: chemical genetic growth profiling, strain panel (AID 1159580);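 note: tested at 20 µM; growth read once vehicle control cultures reached saturation at 30 °C; 1 = growth at the plate median or of vehicle wells; lower values mean less growth of the strain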
Conditions: S. cerevisiae deletion strains, growth OD

## CN1CCc2cc(O)cc3c2[C@H]1Cc1ccc(O)c(O)c1-3
Locus YAL013W, strain DEP1, hits give low values
  normalized growth: 0.844 (active)
Locus YAL040C, strain CLN3, hits give low values
  normalized growth: 1.06
Locus YCL061C, strain MRC1 (second series), hits give low values
  normalized growth: 0.794 (active)
Locus YDR363W, strain ESC2, hits give low values
  normalized growth: 0.927
Locus YER002W, strain NOP16, hits give low values
  normalized growth: 1
Locus YGR078C, strain PAC10, hits give low values
  normalized growth: 0.946
Locus YJR075W, strain HOC1, hits give low values
  normalized growth: 0.492 (active)
Locus YMR307W, strain GAS1, hits give low values
  normalized growth: 0.798 (active)
Locus YNL153C, strain GIM3, hits give low values
  normalized growth: 0.902
Locus YNL175C, strain NOP13, hits give low values
  normalized growth: 0.994
Locus YNL197C, strain WHI3, hits give low values
  normalized growth: 1.02
Locus YNL224C, strain SQS1, hits give low values
  normalized growth: 1.03
Locus YNL322C, strain KRE1, hits give low values
  normalized growth: 0.786 (active)
Locus YOR083W, strain WHI5 (second series), hits give low values
  normalized growth: 0.912
Locus YPL055C, strain LGE1, hits give low values
  normalized growth: 0.575 (active)
Locus YPL241C, strain CIN2, hits give low values
  normalized growth: 0.876 (active)
